The sample as a whole holds a higher share of hits than the screen did.
SARS PLpro yeast: SARS-CoV PLP inhibition in yeast; S. cerevisiae expressing SARS-CoV PLpro, growth rescue; Potency, µM (doses to about 32.9 µM), usual class: activators; 0.19% of 330,000 active; also: nearly all actives have a fitted effect of over 55% in size
Shiga inhibitor: Shiga toxin inhibition | 9.2% of 290,000 active | Vero cells, Shiga toxin protein synthesis inhibition reporter | inhibition, % at 38.7 µM; in the data active = inhibition mostly above about 28%, no sharp cut-off; inactive = mostly below about 43%
NS1 function inh: blocks influenza NS1 protein function | Potency, µM (doses to about 46.1 µM) | 0.4% of 270,000 active | AID 2326; also: actives are rising curves; nearly all actives have a fitted effect of over 50% in size
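Growth recovery, yeast-based: influenza A NS1 expressed in S. cerevisiae causes slow growth, and suppressors are detected by OD600. The parent strain without NS1 is used as positive control.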
LmPK inh: inhibitors of Leishmania mexicana pyruvate kinase | Q27686 | 0.37% of 290,000 active | Potency, µM (highest dose often 57.5 µM), hits mostly inhibitors | purified LmPK, Kinase-Glo ATP luminescence, 1 h; active = well fitted curve in the direction sought with a large enough effect; inconclusive = small, poorly fitted or top-dose-only effect, or another doubt; inactive = no such curve, though single readings can be large; an effect the other way counts as inactive or inconclusive
Target sequence (Q27686 whole entry, looked up): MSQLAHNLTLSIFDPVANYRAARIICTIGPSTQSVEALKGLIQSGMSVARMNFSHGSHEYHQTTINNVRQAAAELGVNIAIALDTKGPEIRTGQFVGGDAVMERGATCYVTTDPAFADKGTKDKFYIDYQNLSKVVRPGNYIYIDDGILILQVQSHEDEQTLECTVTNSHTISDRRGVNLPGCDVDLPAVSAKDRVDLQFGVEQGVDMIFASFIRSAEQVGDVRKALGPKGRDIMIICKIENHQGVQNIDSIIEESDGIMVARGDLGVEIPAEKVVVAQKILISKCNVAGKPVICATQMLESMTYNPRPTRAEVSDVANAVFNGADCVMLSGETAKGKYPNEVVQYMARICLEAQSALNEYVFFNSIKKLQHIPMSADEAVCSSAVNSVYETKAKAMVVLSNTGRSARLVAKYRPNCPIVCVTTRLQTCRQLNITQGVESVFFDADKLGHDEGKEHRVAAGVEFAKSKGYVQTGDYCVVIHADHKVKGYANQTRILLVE
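Purified LmPK (0.1 nM) converted ADP (0.1 mM) to ATP with PEP (0.5 mM) in imidazole buffer pH 7.2 with KCl and MgCl2, 1 h at room temperature. ATP was read by Kinase-Glo luminescence; data normalized to uninhibited and no-enzyme controls.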
TbPYK inhibitor: inhibitors of Trypanosoma brucei pyruvate kinase; AID 624173; Q57TT1; TbPYK enzyme, Kinase-Glo Plus ATP luminescence, 45 min; 0.12% of 410,000 active; Potency, µM (doses to about 76.8 µM), actives largely listed as inhibitors; active = well fitted curve in the direction sought with a large enough effect; inconclusive = small, poorly fitted or top-dose-only effect, or another doubt; inactive = no such curve, though single readings can be large; an effect the other way counts as inactive or inconclusive; also: nearly all actives have a fitted effect of over 50% in size
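Luminescence from Kinase-Glo Plus, added after a 45-minute room-temperature reaction, served as the end-point read-out. The enzyme and substrate were preincubated with compound before ADP (130 uM final) initiated turnover. Concentration-effect curves came from normalized qHTS data.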
Cycloheximide cs: counter-screen for Shiga toxin inhibitors: cycloheximide protein synthesis inhibition. max response, %. 12% of 300,000 active. cell reporter, cycloheximide protein synthesis inhibition counterscreen. AID 2314; in the data active = max response mostly above about 13%, no sharp cut-off; inactive = mostly below about 14%; also: read at 38.3 µM for the half of the compounds with a filed dose
Large screens that a line does not name were inactive. Unless noted, calls follow the shape of the full dose curve.

CN(CC(=O)Nc1nc2ccccc2s1)S(=O)(=O)c1ccccc1	Shiga inhibitor 61, Cycloheximide cs 29
O=C(Nc1ccc(N2CCOCC2)cc1)c1cc(-n2cnnc2)ccc1Cl	none
C=CCSc1n[nH]c(-c2ccc(OCCC)cc2)n1	Shiga inhibitor 125, Cycloheximide cs 50
CC(C)NC(=O)C1(C)CCN1Cc1ccc(C(F)(F)F)cc1 (centres undefined)	none (no result: SARS PLpro yeast, Shiga inhibitor, NS1 function inh, LmPK inh, Cycloheximide cs)
CC(=O)c1ccc(Nc2ccc([N+](=O)[O-])c3nonc23)cc1	Cycloheximide cs 21 (no result: Shiga inhibitor)
CCCCc1ccc(NC(=S)NCC2CCCO2)cc1 (centres undefined)	Shiga inhibitor 32.8, Cycloheximide cs 8.8 (no result: NS1 function inh)
O=C(O)c1cccc(COc2cccc3ccccc23)c1	none (no result: SARS PLpro yeast, Shiga inhibitor, NS1 function inh, LmPK inh, Cycloheximide cs)
O=C(CNC(=O)c1ccco1)OCc1c(F)cccc1Cl	Cycloheximide cs 20
CC(C)c1nc2sc3c(N4CCCCC4)ncnc3c2c2c1CCCC2	none (no result: SARS PLpro yeast, Shiga inhibitor, NS1 function inh, LmPK inh, Cycloheximide cs)
COc1cccc(NC(=O)NC2CCCCCCC2)c1	Shiga inhibitor 155, Cycloheximide cs 50
O=C(c1cccs1)c1ccc(-c2cccs2)s1	LmPK inh inconclusive, Cycloheximide cs 30
O=C(Nc1ccccc1)Nc1ccc(Oc2ncnc3cc(Cl)ccc23)nc1	none
Brc1ccc(-c2nc3ccccc3s2)s1	SARS PLpro yeast inconclusive, Shiga inhibitor 96, LmPK inh 28µM, Cycloheximide cs 48
O=C1OC2(CCCCC2)CC2=C1C1O[C@](CCCCN3C(=O)c4ccccc4C3=O)(Cc3ccccc31)O2	none (no result: TbPYK inhibitor)
O=C(NCC1COc2ccccc2O1)c1ccc(NC(=O)c2ccco2)cc1 (centres undefined)	none
CCOc1ccc2nc(NC(=O)CSc3cn[nH]n3)sc2c1	Shiga inhibitor 149, Cycloheximide cs 34
Cn1nc(C(=O)Nc2ccc3c(c2)OCCO3)cc1C(=O)O	LmPK inh inconclusive, Cycloheximide cs 20
O=C(NCC1COc2ccccc2O1)c1ccc(Cl)cc1 (centres undefined)	Cycloheximide cs 16
Cc1ccccc1N1CCN(C2CCCN(C(=O)CSc3ccccn3)C2)CC1 (centres undefined)	none (no result: SARS PLpro yeast, Shiga inhibitor, NS1 function inh, LmPK inh, Cycloheximide cs)
C/C(=N\O)c1ccc2c(c1)CC(C)O2 (centres undefined)	Cycloheximide cs 13.3
Cc1cc(C)cc(C(=O)NCC(=O)NCCc2c[nH]c3ccccc23)c1	none
CCCOc1ccc(C(=O)c2nc3c(n2O)CCCC3)cc1	Shiga inhibitor 50 (no result: TbPYK inhibitor)
CCC(=O)Nc1nnc(-c2cccs2)s1	none
O=C1NCCN/C1=C\C(=O)c1ccc(F)cc1	Shiga inhibitor 69, Cycloheximide cs 35
CCC(=O)N1c2ccc(S(=O)(=O)CCC(=O)N3CCN(c4ccc(F)cc4)CC3)cc2CC1C (centres undefined)	none (no result: SARS PLpro yeast, Shiga inhibitor, NS1 function inh, LmPK inh, Cycloheximide cs)
Cc1ccc(NC(=O)c2ccsc2)cc1NS(C)(=O)=O	none
O=C(/C=C/c1ccc(F)cc1)NCCC1=CCCCC1	Shiga inhibitor 117, Cycloheximide cs 33
CCc1nc2c(OCCn3cccc3)cccn2c1N(C=O)Cc1ccccc1	none (no result: SARS PLpro yeast, Shiga inhibitor, NS1 function inh, LmPK inh, Cycloheximide cs)
COc1ccc(-c2ccc(CCC(=O)O)n2-c2ccc(Cl)cc2C)cc1	none (no result: SARS PLpro yeast, Shiga inhibitor, NS1 function inh, LmPK inh, Cycloheximide cs)
CC1CCN(C(=O)Cn2nnc(-c3ccccc3)n2)CC1	Shiga inhibitor 83, Cycloheximide cs 30
NC(=NC1CCCCC1)c1ccc(Cl)cc1	none
CC(C)NC(=O)c1cc2c(s1)CCCC2	Shiga inhibitor 44, Cycloheximide cs 18
CCOC(=O)c1cc(C(=O)OCC)c2cccc(C)n2c1=O	none
Cn1ccc(C(=O)N/N=C/c2ccccc2[N+](=O)[O-])n1	Shiga inhibitor 100, Cycloheximide cs 40
CCN(CC)CCN(C(=O)c1ccc2ncsc2c1)c1nc2cc3c(cc2s1)OCO3	Shiga inhibitor 125.4, TbPYK inhibitor inconclusive, Cycloheximide cs 75.1
CNc1cncc(-c2cccc(OC)c2F)n1	none (no result: SARS PLpro yeast, Shiga inhibitor, NS1 function inh, LmPK inh, Cycloheximide cs)
N#C/C(=C\c1ccc2c(c1)OCCO2)C(=O)Nc1ccc(C(=O)O)cc1	Shiga inhibitor 112.6, Cycloheximide cs 78.0
CSc1ccc(C(=O)N2CCC(n3nccc3NC(=O)C3CC3)CC2)cc1	none
Cc1cccc(C)c1Nc1c(-c2ccsc2)nc2cccc(C)n12	none (no result: SARS PLpro yeast, Shiga inhibitor, NS1 function inh, LmPK inh, Cycloheximide cs)
CC(/C=C/c1ccc(O)cc1)=N/O	Shiga inhibitor 28, LmPK inh inconclusive, Cycloheximide cs 19
